Measurements reported in PubChem BioAssay (NCATS).
Records with an inconclusive call do not appear. Entries that show only a call come without a potency. Calls of active or inactive are those of the source. Calls come from the whole dose curve; as a rule, active = well fitted curve in the direction sought with a large enough effect; inconclusive = small, poorly fitted or top-dose-only effect, or another doubt; inactive = no such curve, though single readings can be large; an effect the other way counts as inactive or inconclusive.

Target: Calcium and integrin-binding protein 1 (Homo sapiens) (UniProt Q99828)
Assay: Confirmatory qHTS for Identification of Calcium Integrin Binding Protein 1 (CIB1) Competitor (AID 1508617); note: nearly all actives have a fitted effect of over 65% in size
Conditions: CIB1 binding competition assay, biochemical qHTS; series mostly up to 76.6 µM
Outline: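 Fluorescence polarization competition: CIB1-GST (1 uM final) in 5 mM HEPES pH 7.4, 125 mM NaCl, 5 mM CaCl2, 0.01% Tween20 preincubated 15 min RT with compound (up to 114 uM), then FITC-alphaIIb peptide (100 nM) added, 15 min RT.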
Potency is the fitted concentration of half-maximal effect.

Sequence of Calcium and integrin-binding protein 1 (Homo sapiens) (Q99828 whole entry, looked up): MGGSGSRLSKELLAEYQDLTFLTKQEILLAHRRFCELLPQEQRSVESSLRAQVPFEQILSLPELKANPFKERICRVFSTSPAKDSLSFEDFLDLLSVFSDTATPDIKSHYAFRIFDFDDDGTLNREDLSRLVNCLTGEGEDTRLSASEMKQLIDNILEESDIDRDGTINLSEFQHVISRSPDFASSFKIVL

Structure (SMILES) | Potency
COc1nc2ccc(Br)cc2cc1[C@@H](c1ccccc1)[C@@](O)(CCN(C)C)c1cccc2ccccc12 | 89.1 µM (active)
O=C(c1ccccc1)c1c(O)cc(O)cc1O[C@@H]1O[C@H](CO)[C@@H](O)[C@H](O)[C@H]1O | inactive
N#Cc1ccc(Nc2nc(-c3ccc(O)cc3O)cs2)cc1C(F)(F)F | 50.1 µM (active)
O=C(O)CSc1cc(NS(=O)(=O)c2ccc(Br)cc2)c2ccccc2c1O | 12.6 µM (active)
CCC1C(=O)N(C)c2cnc(Nc3ccc(C(=O)NC4CCN(C)CC4)cc3OC)nc2N1C1CCCC1 (centres undefined) | inactive
Cn1sc(=O)n(Cc2ccccc2)c1=O | 7.94 µM (active)

Target: Calcium and integrin-binding protein 1 (Homo sapiens) (UniProt Q99828)
Assay: Primary qHTS for Identification of Calcium Integrin Binding Protein 1 (CIB1) Competitor (AID 1508620)
Conditions: CIB1-GST / FITC-alphaIIb peptide fluorescence polarization; series mostly up to 114 µM
Outline: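 CIB1-GST (1 uM final) and compound incubated 15 min at room temperature before adding FITC-alphaIIb peptide tracer (100 nM final). Competition for binding read by fluorescence polarization (ex 480, em 540) after another 15 min at room temperature.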

Structure (SMILES) | Potency
CN[C@H]1CC[C@@H](c2ccc(Cl)c(Cl)c2)c2ccccc21 | inactive
CCN(CC)C(=O)c1ccc(Nc2nc(OCC3CCCCC3)c3[nH]cnc3n2)cc1 | inactive
CCC(CC)(NC(=O)C(C)C)C(=O)N[C@@H](CCCN=C(N)N)C(=O)NC1(C(=O)NC(c2ccc(F)cc2)c2ccc(F)cc2)CCCC1 | inactive
CC1=CC2/C=C(\C)CCC(O)C/C=C/C(=O)OC23C(=O)NC(CC(C)C)C3C1C (centres undefined) | inactive
CCOC(=O)[C@@]1(CCCCCCOc2ccc(Cl)cc2)CO1 | inactive
COc1ccc(C2(N(C)C(=O)c3ccc(NC(=O)c4ccco4)cc3)CCOCC2)cc1 | inactive
CC(=O)OC1CC(C)(C(=O)O)CC2C3=CC(=O)C4C5(C)CCC(OC6OC(C(=O)O)C(O)C(O)C6OC6OC(C(=O)O)C(O)C(O)C6O)C(C)(C)C5CCC4(C)C3(C)CCC12C (centres undefined) | inactive
COCCNCc1ccc(-c2cc3nccc(Oc4ccc(NC(=O)C5(C(=O)Nc6ccc(F)cc6)CC5)cc4F)c3s2)nc1 | inactive
CCCCCCCOc1cc2c(cc1/C(C)=C/c1ccc(C(=O)O)cc1)C(C)(C)CCS2(=O)=O | inactive
CC(=O)OC1CC(C)C2(CCC3(CC(=O)OC3O)O2)C2(C)CCCC(C)(C)C12 (centres undefined) | inactive
CN(C)N(C)C(=O)[C@@]1(Cc2ccccc2)CCCN(C(=O)[C@@H](Cc2c[nH]c3ccccc23)NC(=O)C(C)(C)N)C1 | inactive
CCNC(=O)C#Cc1ccc2c(C(=Nc3ccc(CN(C)C)cc3)c3ccccc3)c(O)[nH]c2c1 | inactive
OC1C=C2C3CN(Cc4cc5c(cc43)OCO5)C2CC1O (centres undefined) | inactive
Cn1ncc(Cl)c1-c1cc(C(=O)N[C@H](CN)Cc2ccc(F)c(F)c2)sc1Cl | inactive
COc1c(CCC(=O)O)cccc1O[C@@H]1O[C@H](CO)[C@@H](O)[C@H](O)[C@H]1O | inactive
Cc1nc2cc(C(=O)NCc3ccccn3)nn2c(C)c1Cc1cccc(Cl)c1 | inactive
C=C(C)C1=C[C@@]2(C)C(=CC1=O)CC[C@@H](O)[C@@H]2C | inactive

Structure (SMILES) | Potency
O=C(O)CSc1cc(NS(=O)(=O)c2ccc(Br)cc2)c2ccccc2c1O | 44.7 µM (active)
CC(C)n1c(=O)c(C(=O)NC2CC3CCC(C2)N3C[C@@H](O)CN(C)S(C)(=O)=O)cc2ccccc21 (some centres undefined) | inactive
CNS(=O)(=O)c1ccccc1Nc1nc(Nc2ccc(N3CCN(C)CC3)cc2OC)ncc1Br | inactive
O=C(NCc1ccccc1)c1ccc2c(=O)n(-c3cccc(C(F)(F)F)c3)c(=S)[nH]c2c1 | inactive
C[C@H](Oc1cc(-c2cnn(C3CCNCC3)c2)cnc1N)c1c(Cl)ccc(F)c1Cl | inactive
Cc1cn(CCN2CCN(c3ccccc3-c3cc(C#N)cc(C(=O)NCCCN4CCCC4)c3)CC2)c2ccccc12 | inactive
CC(C)CCNC(=O)[C@H](CC(C)C)NC(=O)[C@H]1O[C@@H]1C(=O)O | inactive
CC(CCC1(O)OC2CC3C4CC=C5C[C@@H](O[C@@H]6O[C@H](CO)[C@@H](O[C@@H]7O[C@@H](C)[C@H](O)[C@@H](O)[C@H]7O)[C@H](O)[C@H]6O[C@@H]6O[C@@H](C)[C@H](O)[C@@H](O)[C@H]6O)CC[C@]5(C)C4CC[C@]3(C)[C@@]2(O)[C@@H]1C)CO[C@@H]1O[C@H](CO)[C@@H](O)[C@H](O)[C@H]1O (some centres undefined) | inactive
CCNC(=O)Nc1ccc(-c2nc3c(c(N4CCOCC4C)n2)CCN(C2COC2)C3)cc1 (centres undefined) | inactive
CC(=O)O[C@H]1[C@H](O)C[C@@]2(C)C(CC[C@]3(C)C2CC=C2C4CC(C)(C)CC[C@]4(C(=O)O)CC[C@]23C)C1(C)C (some centres undefined) | inactive
CC(C)(O)C1Cc2c(ccc(C(=O)CCc3ccccc3)c2O)O1 (centres undefined) | inactive
CC(=O)O[C@@H]1C[C@@]23C[C@@]24CC[C@H](O[C@@H]2OC[C@H](O)[C@H](O)[C@H]2O)C(C)(C)[C@@H]4CC[C@H]3[C@]2(C)[C@@H](O)C34O[C@H](C[C@@H](C)[C@@H]3[C@@]12C)[C@@H](C(C)(C)O)O4 | inactive
Cc1cccc(-c2[nH]ncc2-c2ccc(F)c(-c3cnn(CCO)c3)c2)n1 | inactive
CC(C)=C[C@@H]1[C@H](CO[C@@H]2O[C@H](CO)[C@@H](O)[C@H](O)[C@H]2O)C1(C)C | inactive
O=C(NCCCc1ccccc1)c1cccc(-c2cc(O)c3ncccc3c2)c1 | inactive
Cn1sc(=O)n(Cc2ccccc2)c1=O | 8.91 µM (active)
